From PubChem BioAssay
SENP6 block = SENP6 protease inhibitors, primary screen, biochemical, luminescence, uHTS; Sentrin-specific protease 6 (Homo sapiens), Q9GZR1; Recombinant SENP6 catalytic domain, aminoluciferin luminescence; 1.8% of 330,000 active; inhibition, % at 10 µM;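 active = inhibition above about 50% at the single tested dose, limit read from the data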;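 note: plate controls were DMSO wells with enzyme for no effect and DMSO wells lacking enzyme for full effect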
SENP8 block-1 = human SENP8 protease inhibitors, primary screen, biochemical, fluorescence, Nedd8 protein substrate, uHTS; Sentrin-specific protease 8 (Homo sapiens), Q96LD8; recombinant SENP8; inhibition, % at 20 µM; 0.64% of 360,000 active; AID 602440, 2012; in the data active = inhibition mostly above about 40%, no sharp cut-off; inactive = mostly below about 27%
Target sequence (Q96LD8 whole entry, looked up): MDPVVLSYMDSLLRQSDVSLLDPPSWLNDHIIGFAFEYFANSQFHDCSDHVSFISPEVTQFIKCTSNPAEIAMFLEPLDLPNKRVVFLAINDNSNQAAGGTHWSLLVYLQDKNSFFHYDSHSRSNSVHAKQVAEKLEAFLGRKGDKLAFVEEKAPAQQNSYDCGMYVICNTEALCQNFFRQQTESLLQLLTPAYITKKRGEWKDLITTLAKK
SENP8 block-2 = SENP8 protease inhibitors, primary screen, biochemical, luminescence. Sentrin-specific protease 8 (Homo sapiens), Q96LD8. purified SENP8, Z-RLRGG-aminoluciferin cleavage. inhibition, % at 10 µM. 1.2% of 330,000 active; in the data active = inhibition above about 50%
SENP7 inh = SENP7 protease inhibitors, primary screen, biochemical, luminescence, uHTS; Sentrin-specific protease 7 (Homo sapiens), Q9BQF6; AID 434973, 2010; 1.5% of 330,000 active; inhibition, % at 5 µM; recombinant SENP7, Z-RLRGG-aminoluciferin luminescence, 40 min;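 active = inhibition above about 50% at the single test dose, limit read from the data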;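 note: plate controls were DMSO with enzyme for no effect and no enzyme buffer wells for full effect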
Platelet DG rel = inhibitors of platelet dense granule secretion, primary screen, cell-based, MLPCN, human platelets | human platelet-rich plasma, SFLLRN dense granule ATP release, luminescence | inhibition, %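 (compounds screened at 7.5 µM in platelet-rich plasma)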 | 0.22% of 300,000 active;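 active = mean replicate score, as percent of positive control, at or above 50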
SENP8 conf = SENP8 protease inhibitors, retest, confirmation, biochemical, luminescence, single concentration; shares compounds with SENP7 inh; Recombinant SENP8, Z-RLRGG-aminoluciferin luminescence, 60 min; inhibition, % at 12.5 µM; 40% of 6,200 active; AID 488912, 2010;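 active = mean inhibition across replicates above about 50%, limit read from the data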
SENP6 conf = SENP6 protease inhibitors, confirmation, biochemical, luminescence, single concentration | inhibition, % at 12.5 µM | 58% of 6,200 active | recombinant SENP6, Z-RLRGG-aminoluciferin luminescence | shares compounds with SENP7 inh
SENP7 confirm = SENP7 protease inhibitors, retest, confirmation, biochemical, luminescence, single concentration. 69% of 6,200 active. inhibition, % at 12.5 µM. shares compounds with SENP7 inh. recombinant SENP7, Z-RLRGG-aminoluciferin luminescence, 40 min. AID 488917, 2010
Casp3 select = caspase-3 protease inhibitors, confirmation, selectivity assay for SENP inhibitor project, biochemical, single concentration; inhibition, % at 12.5 µM; AID 488918, 2010; shares compounds with SENP7 inh; purified caspase-3, Z-DEVD-aminoluciferin luminescence, 60 min; 60% of 6,200 active;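 active = mean inhibition above about 50%, limit read from the data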;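 note: plate controls were enzyme with DMSO for no effect and wells without caspase-3 for full effect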
Target sequence (P42574 28-227 limits assumed): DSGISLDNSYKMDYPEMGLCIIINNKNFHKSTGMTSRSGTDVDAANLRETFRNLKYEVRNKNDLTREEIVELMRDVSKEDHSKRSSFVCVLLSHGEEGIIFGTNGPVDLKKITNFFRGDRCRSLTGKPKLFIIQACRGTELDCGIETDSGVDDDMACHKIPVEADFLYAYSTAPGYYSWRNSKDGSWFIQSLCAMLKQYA
SENP luc ctr = luminescence interference (SENP counter-screen); inhibition, % at 12.5 µM; Pre-incubated SENP8/Z-RLRGG-aminoluciferin, luciferase luminescence interference; 39% of 6,200 active; shares compounds with SENP7 inh;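 active = mean inhibition above about 50% when retested at one dose, limit read from the data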;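 note: plate controls were DMSO wells with completed reaction for no effect and substrate without enzyme for full effect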
Numbers without * were called inactive. A selection: hits, their analogues and other compounds. The true share with any hit is near 2.4%.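 Rule for the calls, unless noted: active = mean inhibition above about 50% in the one-dose retest (limit read from the data); inactive = the rest.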

For Cc1ccc(-c2nnc(CN3CCCCC3C)o2)cc1 (centres undefined) the results were SENP6 block -16.0, SENP8 block-1 11.6, SENP8 block-2 0.0 and SENP7 inh 8.3.
Screening COc1ccc(C(=O)CSc2nnc(Cc3ccccc3)o2)cc1 returned SENP6 block -38.3, SENP8 block-1 10.3, SENP8 block-2 -8.8, SENP7 inh 59.5*, Platelet DG rel 14.4, SENP8 conf 6.6, SENP6 conf 9.4, SENP7 confirm 8.1, Casp3 select 4.1 and SENP luc ctr 3.1.
Screening O=C(Nc1ccc(F)cc1)c1ccc2snnc2c1 returned SENP6 block -0.6, SENP8 block-1 1.9, SENP8 block-2 4.1, SENP7 inh 1.9 and Platelet DG rel -6.7.
Screening COC(=O)Cc1[nH]n(-c2nc3ccccc3s2)c(=O)c1C(C)=Nc1ccc(C)cc1 returned SENP6 block 34.6, SENP8 block-1 2.2, SENP8 block-2 23.2, SENP7 inh 20.0 and Platelet DG rel -4.7.
CN(C)c1ccc(C(=O)Nc2nc3c(s2)CCCC3)cc1 was read as SENP6 block 95.4*, SENP8 block-1 -397.2, SENP8 block-2 93.7*, SENP7 inh 98.1*, Platelet DG rel 20.1, SENP8 conf 13.5, SENP6 conf 69.3*, SENP7 confirm 82.2*, Casp3 select 58.5* and SENP luc ctr 38.1.
For Cc1ccc(NC2=Nc3ccccc3CS2)cc1 the results were SENP6 block 82.9*, SENP8 block-1 27.3, SENP8 block-2 75.0*, SENP7 inh 92.0*, Platelet DG rel -13.1, SENP8 conf 49.7, SENP6 conf 82.6*, SENP7 confirm 94.9*, Casp3 select 85.1* and SENP luc ctr 5.8.
Screening Cc1cccc(Nc2nc(NCCCN3CCOCC3)nc(N)c2[N+](=O)[O-])c1 returned SENP6 block 5.5, SENP8 block-1 31.2, SENP8 block-2 4.1, SENP7 inh 3.7 and Platelet DG rel -27.5.
COc1ccc(CCn2nc(C)c([N+](=O)[O-])c2C)cc1 was read as SENP6 block 70.6*, SENP8 block-1 1.1, SENP8 block-2 30.3, SENP7 inh 58.8*, Platelet DG rel -10.1, SENP8 conf 57.0*, SENP6 conf 52.8*, SENP7 confirm 81.5*, Casp3 select 79.0* and SENP luc ctr 62.0*.
O=C(NCCCl)c1ccc(OCc2ccccc2)cc1Cl was read as SENP6 block 14.2, SENP8 block-1 14.8, SENP8 block-2 -4.5, SENP7 inh 10.7 and Platelet DG rel -29.1.
`COc1cccc(N/C=C/C(=O)c2ccc(C)cc2)c1` gave SENP6 block 90.9*, SENP8 block-1 -173.7, SENP8 block-2 94.8*, SENP7 inh 96.2*, Platelet DG rel 24.4, SENP8 conf 96.4*, SENP6 conf 97.5*, SENP7 confirm 101.0*, Casp3 select 94.3* and SENP luc ctr 92.8*.
CC1=NN(C(=O)c2ccncc2)C(=O)C1N=Nc1ccc2ccccc2c1 (centres undefined) was read as SENP8 block-1 34.2.
O=C(COc1ccc(Cc2ccccc2)cc1)c1ccc(F)cc1 was read as SENP6 block 59.9*, SENP8 block-1 1.1, SENP8 block-2 26.3, SENP7 inh 52.0*, Platelet DG rel 16.6, SENP8 conf 19.3, SENP6 conf 36.1, SENP7 confirm 50.8*, Casp3 select 24.7 and SENP luc ctr 10.9.
COC(=O)c1cc2cc(Cl)ccc2nc1SC was read as SENP6 block 10.3, SENP8 block-1 -3.6, SENP8 block-2 5.2, SENP7 inh -0.3 and Platelet DG rel -12.1.
Screening O=C(CNc1cccc2ccccc12)N/N=C/c1ccc([N+](=O)[O-])o1 returned SENP6 block 80.4*, SENP8 block-1 -98.7, SENP8 block-2 8.8, SENP7 inh 39.2, Platelet DG rel 0.4, SENP8 conf 21.5, SENP6 conf 40.1, SENP7 confirm 11.5, Casp3 select 0.4 and SENP luc ctr -1.1.
For O=C(Nc1ccc(N2CCCCC2)cc1)c1ccc(F)cc1F the results were SENP6 block 88.3*, SENP8 block-1 7.4, SENP8 block-2 77.1*, SENP7 inh 79.6*, Platelet DG rel 32.0, SENP8 conf 32.6, SENP6 conf 77.3*, SENP7 confirm 87.5*, Casp3 select 83.5* and SENP luc ctr 13.8.
For COCCNC(=O)c1c(N)n(CCCn2ccnc2)c2nc3ccccc3nc12 the results were SENP6 block 88.8*, SENP8 block-1 -318.0, SENP8 block-2 27.6, SENP7 inh 66.8*, Platelet DG rel 7.7, SENP8 conf 3.5, SENP6 conf 8.9, SENP7 confirm 9.6, Casp3 select 4.3 and SENP luc ctr -1.9.
COc1c(C(=O)NNC(=O)c2ccccc2Cl)csc1Br was read as SENP6 block -8.3, SENP8 block-1 20.6, SENP8 block-2 -6.1, SENP7 inh -0.8 and Platelet DG rel -1.8.
Cc1c(C(=O)c2ccc(F)cc2F)c2ccccn2c1CCc1ccccn1 was read as SENP8 block-1 36.3.
For CC(Nc1cccc2ccccc12)C(=O)N/N=C/c1ccccn1 (centres undefined) the results were SENP6 block 81.2*, SENP8 block-1 18.4, SENP8 block-2 84.8*, SENP7 inh 45.4, Platelet DG rel 1.8, SENP8 conf -9.2, SENP6 conf 4.8, SENP7 confirm -3.7, Casp3 select 1.3 and SENP luc ctr 3.5.
Screening CCCCCC(=O)NNC(=O)Nc1ccccc1 returned SENP6 block -6.3, SENP8 block-1 12.4, SENP8 block-2 -0.2, SENP7 inh -4.3 and Platelet DG rel -1.4.
